The values that follow come from PubChem BioAssay (EPA / NIEHS).

Where “and” joins values, the source holds several entries; their conditions need not be identical. Equal entries are not always repeated. Some structures have more than one record in an assay (separate samples or runs), and their calls can disagree. Calls of active or inactive are those of the source. How the source made its calls: active means hit-call score of the fitted dose curve at least 0.9, where 1 is the maximum; inactive means score below 0.9.

Read-out in assay [1]: Interleukin-8 (IL8), CXCL8 (gene 3576)
Put plainly: BSK_IMphg_IL8: BioMAP Diversity Plus: IMphg Assay for Interleukin-8 (IL8) Biomarker Activity (AID 2284277). The following applies: primary human endothelial cells with macrophages. In a few lines: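 IL-8 levels were measured by ELISA 24 h after dosing in primary human venular endothelial cell–macrophage cultures, referenced to DMSO; parallel SRB staining monitored overt cytotoxicity.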

Read-out in assay [2]: Intercellular Adhesion Molecule 1 (ICAM1), ICAM1 (gene 3383)
Put plainly: BSK_BE3C_ICAM1: BioMAP Diversity Plus: BE3C Assay for Intercellular Adhesion Molecule 1 (ICAM1) Biomarker Activity (AID 2284278).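 On outcome: cell-surface ICAM-1 protein level quantified by ELISA.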 The following applies: primary human bronchial epithelial cells. In a few lines:
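hu bronchial epithelial primary cells, 24 h cpd exposure, ICAM-1 ELISA; gain-of-signal fit vs DMSO baseline.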

Read-out in assay [3]: Interferon-inducible T-cell alpha chemoattractant (ITAC), CXCL11 (gene 6373)
As to the kind of experiment: BSK_BE3C_ITAC: BioMAP Diversity Plus: BE3C Assay for Interferon-inducible T-cell alpha chemoattractant (ITAC) Biomarker Activity (AID 2284279). Particulars: primary human bronchial epithelial cells. In a few lines: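 ELISA read-out of I-TAC after 24 h chemical dosing of human lung primary bronchial epithelial cells; gain-of-signal fit vs DMSO baseline. Parallel SRB total-protein staining (0.1% SRB, 10% TCA fixation, 560 nm) assessed cytotoxicity.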

Read-out in assay [4]: Interleukin-8 (IL8), CXCL8 (gene 3576)
Put plainly: BSK_BE3C_IL8: BioMAP Diversity Plus: BE3C Assay for Interleukin-8 (IL8) Biomarker Activity (AID 2284280). The following applies: primary human bronchial epithelial cells. A digest of the protocol:
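Primary human bronchial epithelial cells (BE3C system) were exposed to test chemical for 24 h, and IL-8 levels were then measured by ELISA. Activity was fitted in the positive (gain-of-signal) direction against a DMSO negative-control baseline.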

Read-out in assay [5]: Epidermal growth factor receptor (EGFR), EGFR (gene 1956)
Put plainly: BSK_BE3C_EGFR: BioMAP Diversity Plus: BE3C Assay for Epidermal growth factor receptor (EGFR) Biomarker Activity (AID 2284281). Particulars: primary human bronchial epithelial cells. A digest of the protocol:
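Human primary bronchial epithelial cells were exposed to compound for 24 h, and cell-surface EGFR was then quantified by ELISA. Activity was fitted in the positive direction against the DMSO vehicle baseline.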

Read-out in the next assay: KRT18 (gene 3875)
As to the kind of experiment: BSK_BE3C_Keratin818: BioMAP Diversity Plus: BE3C Assay for Keratin 818 Biomarker Activity (AID 2284282). Particulars: primary human bronchial epithelial cells. A digest of the protocol: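 In this multiplexed primary-cell system, bronchial epithelial cells were dosed and harvested at 24 h. Keratin 8/18 was determined by ELISA and analysed for increases over DMSO controls.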

Read-out in assay [6]: Matrix Metallopeptidase 9 (MMP9), MMP9 (gene 4318)
As to the kind of experiment: BSK_BE3C_MMP9: BioMAP Diversity Plus: BE3C Assay for Matrix Metallopeptidase 9 (MMP9) Biomarker Activity (AID 2284283). The following applies: primary human bronchial epithelial cells. As to the method:
BSK_BE3C is a cell-based, multiplexed-readout assay that uses bronchial epithelial cell, a human lung primary cell, with measurements taken at 24 hours after chemical dosing in a 96-well plate.BSK_BE3C_MMP9 is an assay component measured in the BSK_BE3C assay. It measures MMP-9 antibody related to regulation of gene expression using ELISA technology.Data from the assay component BSK_BE3C_MMP9 was analyzed at the endpoint, BSK_BE3C_MMP9, in the positive analysis fitting direction relative to DMSO as the negative control and baseline of activity. Using a type of binding reporter, gain or loss-of-signal activity can be used to understand protein changes. […]
The levels of cell surface (or secreted, indicated by the prefix "s") biomarker endpoints were measured by ELISA. Overt cytotoxicity to cells in confluent adherent cultures (all systems other than the BT system) was assessed by measuring total protein levels using sulforhodamine B (SRB) staining in parallel cultures at the time of biomarker measurements, indicated as SRB endpoints. For proliferation assays for adherent cell types, individual cell types are cultured at sub-confluence and relative cell numbers quantified by SRB staining at time points optimized for each system (48 h: 3C and CASM3C systems; 72 h: BT and HDF3CGF systems; 96 h: SAg system). […] Plates were read after 6 h.

Read-out in assay [7]: Plasminogen activator inhibitor-1 (PAI1), SERPINE1 (gene 5054)
Put plainly: BSK_CASM3C_PAI1: BioMAP Diversity Plus: CASM3C Assay for Plasminogen activator inhibitor-1 (PAI1) Biomarker Activity (AID 2284284).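 Further: PAI-1 protein level measured by ELISA 24 h after dosing.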 The following applies: primary human coronary artery smooth muscle cells.

Read-out in assay [8]: Monocyte Chemoattractant Protein-1 (MCP1), CCL2 (gene 6347)
Put plainly: BSK_hDFCGF_MCP1: BioMAP Diversity Plus: hDFCGF Assay for Monocyte Chemoattractant Protein-1 (MCP1) Biomarker Activity (AID 2284285). The following applies: primary human foreskin fibroblasts. In a few lines: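 MCP-1 ELISA readout was taken 24 hours after dosing primary human dermal fibroblasts in the hDFCGF system, with DMSO as baseline. Parallel sulforhodamine B staining of total protein tracked overt cytotoxicity.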

Read-out in assay [9]: Vascular cell adhesion molecule 1 (VCAM1), VCAM1 (gene 7412)
As to the kind of experiment: BSK_IMphg_VCAM1: BioMAP Diversity Plus: IMphg Assay for Vascular cell adhesion molecule 1 (VCAM1) Biomarker Activity (AID 2284286). Particulars: primary human endothelial cells with macrophages. A digest of the protocol:
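ELISA read-out of VCAM-1 on venular endothelial cell/macrophage co-cultures at 24 h post-treatment, with DMSO as baseline and positive-direction fitting. Parallel sulforhodamine B total-protein staining (560 nm) served as the overt cytotoxicity measure.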

For the compound `O=S(=O)(O)C(F)(F)C(F)(F)C(F)(F)C(F)(F)C(F)(F)C(F)(F)C(F)(F)C(F)(F)F`, the result (in assay [1]; in [2]; in assay [4]; in assay [5]; in the assay with KRT18 (gene 3875); in assay [7]) was inactive. In addition, the outcome in assay [8] and in assay [9] was inactive. The AC50 (usually the concentration at which the activity in the assay is half-maximal) in [2] is 49.3 µM (active) and 53.4 µM (active); in assay [3], 40.8 µM (active) [middle of 4 runs]; in assay [4], 30 µM (active) and 7.03 µM (active) and 2.79 µM (active); in assay [5] it was 16.5 µM (active) and 11.6 µM (active) and 13.2 µM (active); in [6], 17.7 µM (active) [middle of 4 runs].
`O=C(O)C(F)(F)C(F)(F)C(F)(F)C(F)(F)C(F)(F)C(F)(F)C(F)(F)F`: the AC50 in [1] was 20.5 µM (active) and 20.3 µM (active) and 25.2 µM (active). Further, the result (in assay [1]; in assay [2]; in assay [3]; in assay [4]; in [5]; in the assay with KRT18 (gene 3875)) was inactive. Moreover, the outcome in [6], in assay [7], in [8] and in assay [9] was inactive.
